In all, about 48,000 compounds went through this assay and about 13,000 (27%) showed an effect of 50% or more. The list shows a part of the results.
Test system: Wolbachia pipientis
Experiment: Anti-Wolbachia Cell-Based Screen
Type: functional
Design: scale not given: in the data most compounds retested in dose-response had high values
Details: 5 µM

SMILES | Percent Effect
O=C(CC1CSc2nccc(=O)n21)NCc1ccco1 (stereo not drawn) | 9.661%
Cc1ccc(-n2nnc(C(=O)NS(C)(=O)=O)c2C2CC2)cc1 | -4.729%
O=C(NCCCc1ccc(O)cc1)C1(O)Cc2ccccc2C1 | -1.893%
Cc1ccc(-c2cnc(CCC(=O)NCCN3CCOCC3)o2)cc1C | 7.661%
Cc1nnc([C@]23COC[C@H]2CN(Cc2cnn(C)c2)C3)o1.O=C(O)C(F)(F)F | -19.13%
Cc1nc(CCN(C)C(=O)C2COc3ccccc3C2)no1 (stereo not drawn) | -0.4164%
CCC1=N[C@@]2(CC[C@@H]3CN(S(=O)(=O)CC(C)C)C[C@@H]32)C(=O)N1C | -2.639%
O=C(COC1CCCC1)N1CC[C@H]2OCC[C@@]2(COCC2CC2)C1 | 5.898%
COc1cccc2cc(CNCc3ccnc(N(C)C)c3)oc12 | 97.53%
O=C(CCc1cc(Cl)no1)N1CCCCC1CCN1CCOCC1 (stereo not drawn) | -7.331%
Cn1c(N)nnc1SC1CCCN(c2ccccc2F)C1=O (stereo not drawn) | -7.514%
CCN1CC(C(=O)N2CCc3cc(C(N)=O)n(C)c3C2)CC1=O (stereo not drawn) | 10.03%
CS(=O)(=O)N1CCOCC12CCN(Cc1ccoc1)CC2 | 122%
Cc1nn(C)c2nc(NC3CCNCC3)sc12 | 10.32%
NC(=O)COc1cccc(C(=O)N2CCCC(n3ccnc3)C2)c1 (stereo not drawn) | 2.122%
Cc1nc(Nc2ncccn2)cc(C2CCCN2C2CCOCC2)n1 (stereo not drawn) | -10.06%
Cc1cnn(C2CN(Cc3nnc(-c4ccccc4Cl)o3)C2)c1 | 0.6902%
CC(C)(C)CC(=O)NCC1CCCS1 (stereo not drawn) | -1.096%
CN(CCCc1cc(-c2ccc(F)cc2)n(C)n1)CC(=O)NC(N)=O | 129.4%
O=C(NC1CC1)[C@H]1CC[C@@H]2[C@@H](CCN2CCOCc2ccccc2)O1.O=C(O)C(F)(F)F | 6.133%
COc1ccc(C(=O)N2CC(c3ccncc3)C2)c(OC)c1OC | -3.767%
COCCN1CC[C@]2(CN(C(=O)c3ccc[nH]3)C[C@H]2C)C1=O | 91.74%
Cc1cc(=O)[nH]cc1C(=O)N1Cc2ccccc2N(C)CC1C (stereo not drawn) | 102.2%
COc1cccc(CN(C)C(=O)CCC(=O)c2ccc(Cl)cc2)c1OC | -4.229%
O=C(O)C(F)(F)F.O=C(O)C(F)(F)F.O=C(O)c1cc2c(nc1NCC1CC1)CCN(C1CCOC1)CC2 (stereo not drawn) | -1.204%

SMILES | Percent Effect
Cc1csc(C2CCCCN2C(=O)CCCn2cccn2)n1 (stereo not drawn) | -9.362%
CCSCCNC(=O)c1cnc(-c2ccccc2)nc1O | -4.027%
O=C(COc1cccc(Br)c1)N1CCN(c2nccs2)CC1 | 20.8%
Cc1cc(C)c(CNC(=O)N2CCOC(c3ccccc3)C2)c(=O)[nH]1 (stereo not drawn) | 99.02%
O=C(NCc1cc[nH]n1)N(CCCO)C1CCc2ccccc21 (stereo not drawn) | 9.826%
Fc1cnc(N2CC[C@@H]3OC(COCc4cccnc4)CC[C@@H]32)nc1.O=C(O)C(F)(F)F.O=C(O)C(F)(F)F (stereo partly drawn) | -10.65%
CSC(C)C(=O)N1CCN(CC(C)(C)O)CC1 (stereo not drawn) | -3.379%
CC(C)Oc1ccc(C(=O)N2CCCSCC2CN(C)C)cc1 (stereo not drawn) | 112.1%
CC(C#N)CSc1ccccc1NCC(=O)NCc1cccs1 (stereo not drawn) | -12.24%
COc1ccc(-c2noc(CN3CCOCC3C)n2)cc1OC (stereo not drawn) | -3.831%
COCC(=O)NCCc1ccc(I)s1 | -6.07%
Cn1nnnc1SCC1COc2ccccc2O1 (stereo not drawn) | 100.3%
CN(CC1CCCCC1)C(=O)c1cn(C)nc1-c1cccnc1 | 20.64%
Cc1cc(NC(=O)N2CCN(c3cccs3)CC2)ccc1C(N)=O | 6.081%
Cc1nccn1C1CCCN(C(=O)c2cnn(C)c2C2CC2)C1 (stereo not drawn) | 89.3%
Cn1cc(CN2CCC3(CC2)CC(=O)Nc2ccccc23)cn1 | -46.12%
CNC(=O)CN(C)C(=O)Cc1csc(C(C)C)n1 | -0.57%
CN(C)Cc1nc(C(C)(C)NC(=O)C2CC(=O)N(CC3CC3)C2)no1 (stereo not drawn) | -8.829%
Cc1nc(C)c(C(=O)N2CCCc3c(F)ccc(F)c32)o1 | -4.238%
Cc1nc[nH]c1CN1C[C@@H]2CC[C@H](C1)N(C(=O)CCc1cnn(C)c1)C2 | -6.684%
O=C(CC1CC1)N(Cc1cccnc1)CC1CCN(C2CCCC2)CC1 | -16.06%
Cc1oncc1C(=O)N1CC[C@H]2[C@@H]1CCC(=O)N2CC1CCOCC1 | 95.19%
CS(=O)(=O)NC1CCCN(C(=O)c2cccnc2)C1 (stereo not drawn) | 108.4%
O=C(Nc1cccnc1)c1ccc(-n2cncn2)nn1 | 4.763%
Cc1ccc(CCC(=O)N2CCC(Nc3cccnn3)CC2)cc1 | 118.9%

SMILES | Percent Effect
COc1ccc(S(=O)(=O)NC(=O)c2c(C)noc2C(C)C)cc1OC | 2.156%
COc1c(CNCc2ccccc2Cn2ccnc2)c(C)nn1C | 97.96%
Cc1cc(C)n(Cc2ccc(C(=O)NCCN3CCOCC3)cc2)n1 | 0.4084%
CS(=O)(=O)N[C@@H]1COC[C@@H]2CN(Cc3ccco3)C[C@@H]21 | 121.7%
CC(C)c1cc(NCC(O)CO)n2nccc2n1 (stereo not drawn) | 7.798%
CCOC(=O)NC(CNC(=O)c1cccc(C)n1)CC(C)C (stereo not drawn) | -0.9976%
Cc1ccc(C(=O)NC2CCCCNC2=O)c(=O)[nH]1 (stereo not drawn) | -8.505%
Cc1nc(C)n(CC2CCCN(CCCOc3ccc(F)cc3)C2)n1 (stereo not drawn) | 86.71%
Cn1cnnc1C1CCCN(C(=O)NCc2cc[nH]n2)C1 (stereo not drawn) | -3.292%
Cc1ccc(-c2cn3c(n2)CO[C@@H](CNCc2nccn2C)C3)cc1 | -11.82%
O=C(NCC1CC1)C1CN(C(=O)c2ccnnc2)CC12CCOCC2 (stereo not drawn) | -9.874%
CC(C)(C)c1cnc(CNCC2CCCN2c2cccnn2)o1 (stereo not drawn) | 10.11%
CN1CC(NC(=O)CCCc2cc(Cl)sc2Cl)CCC1=O (stereo not drawn) | -9.281%
COCCc1noc(CN(C)C(=O)c2cccc(N3CCCC3=O)c2)n1 | -10.13%
NC(=O)c1ccc(CNCC2CCN(CCO)CC2)cc1 | 2.18%
O=C(NCCNc1ncccn1)C1CC(=O)N(CC(F)(F)F)C1 (stereo not drawn) | 1.939%
Cc1cccc(C(C(=O)N2CCN(C(=O)c3ccc[nH]3)CC2)N(C)C)c1 (stereo not drawn) | 8.522%
Cc1cc2c(cc1Cl)C=CC1(CCN(CC(=O)NC3CCCC3)CC1)O2 | 121.2%
Cc1nnc2n1CCN(Cc1nc3ccccc3o1)C2 | 13.24%
Cc1csc(N2CCN(Cc3ccccn3)CC2C)n1 (stereo not drawn) | 18.1%
Nc1nccc(N2CCCC(CO)(CCOc3ccccc3)C2)n1 (stereo not drawn) | -20.36%
CCS(=O)(=O)N(C)C1CCN(c2cccc(F)c2C(C)=O)CC1 | 1.671%
Cn1cc(Br)cc1C(=O)NCC(C)(O)c1ccsc1 (stereo not drawn) | -10.72%
Cl.Cn1nc(C2CCCN(Cc3ccc(F)cc3)C2)c2nccnc21 (stereo not drawn) | 103.8%
CCC(C)Oc1ccc(CNCCNC(C)=O)cc1OC (stereo not drawn) | 123.2%

SMILES | Percent Effect
Cc1ccc(C(=O)N2CCO[C@H]3[C@H](OCc4ccccn4)CC[C@@H]32)o1.O=C(O)C(F)(F)F | -0.009897%
Cc1cccc(CN2CC3(CCN(C(=O)C4CC4)CC3)OCC2=O)n1 | 113.2%
CC1CN(C(=O)CN(Cc2ccccc2Br)C2CC2)CCO1 (stereo not drawn) | 15.13%
c1ccc2oc(CN3CCCC3Cn3cncn3)nc2c1 (stereo not drawn) | 131.5%
CC(C)n1cc(CN2CCCN(C(=O)C3(C)CCOCC3)CC2)cn1 | -0.3166%
Cc1ccc(CN2CCCC(c3nn(C)c4nccnc34)C2)s1 (stereo not drawn) | 125.3%
Cc1nc(COCc2cnc3n2CCN(C)C3C)cs1.O=C(O)C(F)(F)F (stereo not drawn) | 0.7983%
Cc1nc(CC(=O)N2CCCCC2c2ccn3ccnc3n2)cs1 (stereo not drawn) | -8.343%
c1csc(CN2CCc3nc(N4CCOCC4)nc(NC4CC4)c3C2)n1 | -41.6%
CCCn1cc(CN2CCC(c3[nH]ncc3S(C)(=O)=O)C2)cn1 (stereo not drawn) | 113%
O=C(c1cc(=O)[nH][nH]1)N1CCCC2(CCC(=O)N(C3CCCC3)C2)C1 (stereo not drawn) | -4.852%
CCCOC1CCCN(C(=O)c2cc(CN(CC)CC)c(CC)o2)C1 (stereo not drawn) | 92.62%
CC1CCN(Cc2cc(=O)[nH]c(=O)[nH]2)CC1 | -40.44%
Cc1ccc2c(C(=O)N(C)C)cc(-c3cnn(CCO)c3)nc2c1C | 115.7%
N#CCCCn1nnnc1Cc1ccc(Br)cc1 | -5.124%
c1cc(-c2cncc(C3CCNCC3)n2)n[nH]1 | 120.5%
COC(=O)N1CCC(NC2CCSCC2)C1 (stereo not drawn) | -0.02013%
CC(C)N1CCC2(CCCN(Cc3ccc(F)cc3)C2=O)C1 (stereo not drawn) | -24.02%
Cc1ccc2cc(C(=O)NCCN3CCS(=O)(=O)CC3)c(C)nc2c1 | -6.636%
O=C(CCc1ccco1)N1CCC(Nc2cccnn2)CC1 | 108.6%
CN(C)C1(C(=O)NC2CCC(Oc3ccccc3C#N)CC2)CCC1 (stereo not drawn) | -18.62%
COc1ccc(C)cc1CN1CCCC1c1noc(C2CC2)n1 (stereo not drawn) | 18.68%
CCCS(=O)(=O)N1CCOC2(CCCN(c3ccc(C)nn3)C2)C1 (stereo not drawn) | 6.152%

Source: ChEMBL document CHEMBL3988442, “University of Dundee, Small-Polar-MMV Screening Library” (2021)
